Source: PubChem
An excerpt weighted towards active compounds, which were near 19% of everything screened.
DT40 TDP1 CPT: qHTS for Inhibitors of human tyrosyl-DNA phosphodiesterase 1 (TDP1): qHTS in cells in presence of CPT | Potency, µM (doses to about 46.2 µM), for the others: at the top dose activity change, negative = growth inhibition, actives largely listed as inhibitors | chicken DT40 Tdp1-/-;hTDP1 cells + 20 nM CPT, ATP luminescence, 48 h | 12% of 420,000 active | AID 686979, 2013; further: nearly all actives have a fitted effect of over 55% in size
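Chicken DT40 Tdp1-/- cells stably complemented with human TDP1 were seeded at 400 cells/well in medium containing 20 nM camptothecin, exposed to pin-transferred compounds, and grown at 37 °C for at least 48 hr. Viability was read as ATP luminescence.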
DT40 TDP1 no CPT: qHTS for Inhibitors of human tyrosyl-DNA phosphodiesterase 1 (TDP1): qHTS in cells in absence of CPT. AID 686978, 2013. Potency, µM (doses to about 46.2 µM), without a hit: at the highest dose activity change, negative = growth inhibition, actives largely listed as inhibitors. 15% of 420,000 active. DT40 Tdp1-/- hTDP1 cells, no CPT, ATP luminescence, 48 h; further: nearly all actives have a fitted effect of over 55% in size
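Stably hTDP1-transfected Tdp1-null chicken DT40 cells were treated with library compounds minus camptothecin and grown for at least 48 hr at 37 °C, after which cellular ATP was quantified by luminescence.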
KB-V1 MDR tox: qHTS assay for MDR1-selective chemotherapeutics: Primary screen using the drug-selected MDR subline cells KB-V1; KB-V1 MDR cells viability, CellTiter-Glo, 72 h; Potency, µM (titrated, usually from 46.1 µM), actives largely listed as cytotoxic; 3.4% of 400,000 active; further: nearly all actives have a fitted effect of over 60% in size
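Drug-selected KB-V1 cells, grown in DMEM lacking phenol red with 10% FBS, receive compound titrations; after three days at 37 degrees C, surviving cell ATP is quantified by CellTiter-Glo luminescence and responses normalized and curve-fitted.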
KB-3-1 tox: qHTS assay for MDR1-selective chemotherapeutics: Primary screen using the parental adenocarcinoma cell KB-3-1; KB-3-1 viability, CellTiter-Glo ATP luminescence, 72 h; Potency, µM (highest dose often 46.1 µM), actives largely listed as cytotoxic; 1.4% of 400,000 active; AID 1347075, 2019; further: nearly all actives have a fitted effect of over 60% in size
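Multi-concentration cytotoxicity screen in KB-3-1 cells grown in DMEM lacking phenol red with 10% FBS. After 72 h at 37 °C with compound, ATP-dependent luminescence was recorded.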
HT1080-NT tox: qHTS for induction of synthetic lethality in tumor cells producing 2HG: qHTS for the HT-1080-NT fibrosarcoma cell line. HT-1080-NT fibrosarcoma viability, CellTiter-Glo ATP luminescence, 48 h. Potency, µM (doses to about 46.1 µM), for the others: at the top dose activity, negative = less viability, actives largely listed as cytotoxic. 1.6% of 360,000 active. AID 686970, 2013;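 further: NT is the 2HG producing partner of a matched IDH1 knockdown line; 0% = DMSO-treated cells and -100% = media-only wells without cells; nearly all actives have a fitted effect of over 55% in size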
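Viability of the 2HG-overproducing fibrosarcoma line after 48 hours of compound exposure at 37 degrees C was determined by luminescence with CellTiter-Glo, and concentration-effect curves were then fitted and categorized.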
HT1080 IDH1KD tx: qHTS for induction of synthetic lethality in tumor cells producing 2HG: qHTS for the HT-1080-IDH1KD cell line | Potency, µM (doses to about 46.1 µM), for the others: top-dose activity, negative = toxicity, actives largely listed as cytotoxic | HT-1080 IDH1 knockdown viability, ATP luminescence, 48 h | 2% of 360,000 active;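 further: 0% = DMSO wells and -100% = cell-free medium wells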
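Cytotoxicity counter-line: IDH1KD HT-1080, 48 h, CellTiter-Glo. Curves classed by r2, magnitude and activity.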
An asterisk follows results filed as active. The call rests on the fitted dose curve; in most records, active means well fitted curve in the direction sought with a large enough effect; inconclusive means small, poorly fitted or top-dose-only effect, or another doubt; inactive means no such curve, though single readings can be large; an effect the other way counts as inactive or inconclusive. Unless noted, on the % scale 0 is the no-effect control and ±100 the full control effect; potency means the concentration at half of the fitted maximal effect.

For Cc1ccccc1C(=O)N1CCC(c2nc3ccccc3s2)CC1 the results were DT40 TDP1 CPT inconclusive, DT40 TDP1 no CPT inconclusive, KB-V1 MDR tox inconclusive and KB-3-1 tox inactive.
`COc1ccc(N2CCN(S(=O)(=O)c3ccc(-c4cc(C(F)(F)F)on4)s3)CC2)cc1` gave DT40 TDP1 CPT 7% and DT40 TDP1 no CPT -5%.
For COc1ccc(N2CC(NC(=O)COc3ccccc3C)CC2=O)cc1OC (stereo unspecified) the results were DT40 TDP1 CPT -5%, DT40 TDP1 no CPT inconclusive, KB-V1 MDR tox inactive and KB-3-1 tox inactive.
For CCC(=O)NC(c1cc(Cl)c2cccnc2c1O)C(C)C (stereo unspecified) the results were KB-V1 MDR tox inconclusive and KB-3-1 tox inactive.
For Cc1cc(Cl)ccc1OCC(=O)N/N=C/c1ccc(OC2OC(CO)C(O)C(O)C2O)cc1 (stereo unspecified) the results were DT40 TDP1 CPT 1%, DT40 TDP1 no CPT -8%, KB-V1 MDR tox inactive, KB-3-1 tox inactive, HT1080-NT tox -14% and HT1080 IDH1KD tx -16%.
`COc1ccc(-c2cn[nH]c2-c2ccc(OCc3ccc([N+](=O)[O-])cc3)cc2O)cc1` gave DT40 TDP1 CPT inconclusive, DT40 TDP1 no CPT 16µM*, KB-V1 MDR tox 3.7µM*, KB-3-1 tox inconclusive, HT1080-NT tox 0% and HT1080 IDH1KD tx -20%.
Screening CC(=O)NC1C(=O)N(CC(C)C)c2ccccc21 (stereo unspecified) returned DT40 TDP1 CPT -1%, DT40 TDP1 no CPT 2%, KB-V1 MDR tox inactive, KB-3-1 tox inactive, HT1080-NT tox 4% and HT1080 IDH1KD tx 0%.
Screening O=C(COc1nsnc1N1CCOCC1)Nc1ccc(Br)cc1 returned DT40 TDP1 CPT inconclusive, DT40 TDP1 no CPT 21µM*, KB-V1 MDR tox inactive, KB-3-1 tox inactive, HT1080-NT tox -11% and HT1080 IDH1KD tx -21%.
`Cc1c(C(=O)OCc2ccccc2)[nH]c2c1C(=O)CC(c1ccco1)C2` (stereo unspecified) gave DT40 TDP1 CPT 0.82µM*, DT40 TDP1 no CPT 0.92µM*, KB-V1 MDR tox inconclusive, KB-3-1 tox 0.58µM*, HT1080-NT tox inconclusive and HT1080 IDH1KD tx 1.3µM*.
CCOC(=O)N(C)c1c(CC)nc2c(OCc3ccccc3OC)cccn12 was read as DT40 TDP1 CPT 21µM*, DT40 TDP1 no CPT 16µM*, KB-V1 MDR tox inconclusive, KB-3-1 tox inactive, HT1080-NT tox -19% and HT1080 IDH1KD tx 0%.
Screening COc1ccc(Cl)cc1C(=O)C1CCCN(Cc2cnc(N3CCOCC3)s2)C1 (stereo unspecified) returned DT40 TDP1 CPT inconclusive, DT40 TDP1 no CPT 29µM*, KB-V1 MDR tox inconclusive, KB-3-1 tox inactive, HT1080-NT tox 0% and HT1080 IDH1KD tx -14%.
Screening COc1ccc([C@@H]2C[C@H]3[C@@H](CN2S(=O)(=O)c2ccccc2)C(=O)C[C@@H](c2ccc(OC)cc2)N3S(=O)(=O)c2ccccc2)cc1 returned DT40 TDP1 CPT -15%, DT40 TDP1 no CPT 3%, KB-V1 MDR tox inactive, KB-3-1 tox inactive, HT1080-NT tox 8% and HT1080 IDH1KD tx 0%.
For COc1cccc(N2CCN(C(=O)c3cc4c(=O)n(Cc5cccnc5)ccc4nc3C)CC2)c1 the results were DT40 TDP1 CPT -11%, DT40 TDP1 no CPT -24%, KB-V1 MDR tox inactive and KB-3-1 tox inactive.
`O=C(CSc1nccn1Cc1ccccc1)NCc1ccco1` gave DT40 TDP1 CPT -6% and DT40 TDP1 no CPT 3%.
`CC(=O)N(C)c1ccc(NC(=O)Nc2ccc(C)c(C)c2)cc1` gave DT40 TDP1 CPT inconclusive, DT40 TDP1 no CPT 18µM*, KB-V1 MDR tox inactive, KB-3-1 tox inconclusive, HT1080-NT tox -9% and HT1080 IDH1KD tx -12%.
C[C@]12c3[nH]c4ccccc4c3CCN1C(=O)C(CC(=O)NCc1ccco1)C[C@@H]2C(=O)N1CCCCC1 (stereo partly specified) was read as DT40 TDP1 CPT inconclusive, DT40 TDP1 no CPT inconclusive, KB-V1 MDR tox inactive, KB-3-1 tox inactive, HT1080-NT tox -2% and HT1080 IDH1KD tx -4%.
Cc1[nH]n(C(N)=S)c(=O)c1N=Nc1cccc(Cl)c1 was read as DT40 TDP1 CPT inconclusive, DT40 TDP1 no CPT inconclusive, KB-V1 MDR tox inactive, KB-3-1 tox inactive, HT1080-NT tox -14% and HT1080 IDH1KD tx -6%.
Screening O=c1oc(-c2cccs2)nc2c1cnn2-c1ccccc1 returned DT40 TDP1 CPT inconclusive, DT40 TDP1 no CPT inconclusive, KB-V1 MDR tox inactive, KB-3-1 tox inactive, HT1080-NT tox 3% and HT1080 IDH1KD tx 1%.
`Cc1cccc(C2NC(=O)c3ccccc3N2)c1` (stereo unspecified) gave DT40 TDP1 CPT 3.3µM*, DT40 TDP1 no CPT 5.2µM*, KB-V1 MDR tox inconclusive, KB-3-1 tox 13µM*, HT1080-NT tox inconclusive and HT1080 IDH1KD tx inconclusive.
For N#Cc1cccc(S(=O)(=O)N2CCN(c3ccnc4cc(Cl)ccc34)CC2)c1 the results were DT40 TDP1 CPT 12µM*, DT40 TDP1 no CPT 12µM*, KB-V1 MDR tox inactive, KB-3-1 tox inactive, HT1080-NT tox -14% and HT1080 IDH1KD tx -14%.
Oc1c(C=C2N=c3ccccc3=N2)sc(=S)n1-c1ccc2ccccc2c1 was read as DT40 TDP1 CPT 21µM*, DT40 TDP1 no CPT -22%, KB-V1 MDR tox inconclusive, KB-3-1 tox inactive, HT1080-NT tox 22% and HT1080 IDH1KD tx -1%.
`O=C(NC1CC2CCC(C1)N2Cc1nnnn1Cc1ccco1)NC12CC3CC(CC(C3)C1)C2` (stereo unspecified) gave DT40 TDP1 CPT 21µM*, DT40 TDP1 no CPT 18µM*, KB-V1 MDR tox inactive, KB-3-1 tox inactive, HT1080-NT tox -7% and HT1080 IDH1KD tx 2%.
`Cc1ccc(NC(=O)CCCN2C(=O)COc3ccc(C)cc32)c(Cl)c1` gave DT40 TDP1 CPT inconclusive and DT40 TDP1 no CPT 7.3µM*.
For O=C(Nc1ccc(F)cc1)Nc1nnc(SCC(=O)N2CCCCC2)s1 the results were DT40 TDP1 CPT inconclusive and DT40 TDP1 no CPT 3.3µM*.
